B1: chr2:47387610:47387611:-_ENSG00000143933_ENST00000272298|hu_mus|FALSE|FALSE (ssRNA)
RNA: GGGAGUUCUACAGUCCGACGAUCUCCACGCAGAGUUACAGCUCCACACUUCAACAACAACAUGCUGACAGUUCCUAAAAGCUACUUUAAAAAAGGCAUAACCCAGAUGUUCCCUCAUUGGACCAACUCCAUCUAAGUUUAGAUCAACAGAGGAUUGAGCAUCA
B2: chr8:104447970:104447971:+_ENSG00000164934_ENST00000297579|hu_hu|hu_hu_hu_mus_False|88_98 (ssRNA)
RNA: GGGAGUUCUACAGUCCGACGAUCAUACACUUCCCUGCUUCGACUUUUGUCUACAGGAAAGAUUCUAAUAGACUUAUCAAAGCUGGCAGACACAAAUUCCUUCCCAGUGGGAGAGUAGUCCACAUCAAGUACUGCAGACACGUGCAACAGAGGAUUGAGCAUCA
B3: chr3:150289932:150289933:+_ENSG00000144895_ENST00000460851|hu_hu|hu_hu_hu_mus_False|28_58 (ssRNA)
RNA: GGGAGUUCUACAGUCCGACGAUCCUUGUAGUUUUUAACAUCCCAUACUUCCAUUUGUCCUCGAAGAUUUCCAAAUCCAGCUAAUACUAAUAUAUGUCCAUGAGGGCUAUAGUAGGCUGCGUUGCGAGGACCAGUCCCAAAGUCCAACAGAGGAUUGAGCAUCA
B4: chr13:51516861:51516862:+_ENSMUSG00000067586_ENSMUST00000087978|mus_mus|FALSE|FALSE (ssRNA)
RNA: GGGAGUUCUACAGUCCGACGAUCCUUGGUGACAUAGAGAAGGGCAAGGCCAAUGAUGGAGCAGAACUUCUUGGCAGUGACCUAUAUACACCAGGAGUGACAUGAGGGGAAGUCUUUAGUUAGUCAGACCAGGGUUACCUAAGGCAACAGAGGAUUGAGCAUCA
B5: chr19:5940991:5940992:-_ENSMUSG00000024833_ENSMUST00000025752|mus_hu|FALSE|FALSE (ssRNA)
RNA: GGGAGUUCUACAGUCCGACGAUCGUUCACACAGACACAGCCGAGGACAUCCUUCACGAAGUACCUCAGCUCUGACGGGAUGAUGAGGACAUCUGGGGUGACAGGCAGCUGUGCGUAAACAUAGAACGACUCAUAGUCAAUGGCCAACAGAGGAUUGAGCAUCA
B6: chr6:168291551:168291552:+_ENSG00000130396_ENST00000400822|hu_mus|motif|central (ssRNA)
RNA: GGGAGUUCUACAGUCCGACGAUCAUGUUUCUUCAUUUUCUUUGGGAUGUAGUCCGGUGGUCUCCUCUUCAACUGAAAGACGGAAAUCCCUUUGUCACUUGGCCAUUCCCUGAAGAUUUGUAAAGGACAUUCAUCAUCGUCAAGCAACAGAGGAUUGAGCAUCA
B7: chr16:50257146:50257147:+_ENSG00000121274_ENST00000436909|hu_mus|FALSE|FALSE (ssRNA)
RNA: GGGAGUUCUACAGUCCGACGAUCUAUCCGGAUGCCAGUCUUUAAGUAAUUGAAGUGCCGUCCAUAUAAUUCAAAAAACUCUAUUAAGAGAACACCAUAGUUUGUAUUGGGGAUGCAAGCAUCUUCCCUGGGAUGUAACUGAAGCAACAGAGGAUUGAGCAUCA
B8: chr1:39494447:39494448:+_ENSG00000168653_ENST00000372967|hu_mus|hu_hu_hu_mus_False|18_18 (ssRNA)
RNA: GGGAGUUCUACAGUCCGACGAUCGCACCGAGCGGCGUUCUUAUAGGGCUGUUCUGCGCUUAGGAACAUAAAGUGCCGGUCCAGGCUGAUGCCCAGCUUUUUCUGUAUGUCAAGGAAAGGCAUGGCCCUGCAGUGCCCUUGUCACAACAGAGGAUUGAGCAUCA
B9: chrX:140365796:140365797:-_ENSMUSG00000031285_ENSMUST00000033642|mus_mus|mus_mus_mus_hu_False|8_58 (ssRNA)
RNA: GGGAGUUCUACAGUCCGACGAUCCUUCUCAUUACUCAGUGCCUGCAAGGUUCUGGUUCGGUAGAAGCUACAGUGGGCACUAUGAGUGGGGCUAGGCAACCCAUUCAUCCGGGAGCCUCGCAUGUUCCUAGAUGCUUUAUCUCUCAACAGAGGAUUGAGCAUCA
B10: chr3:10015032:10015033:+_ENSMUSG00000027533_ENSMUST00000029046|mus_mus|mus_mus_mus_hu_True|1_38 (ssRNA)
RNA: GGGAGUUCUACAGUCCGACGAUCGUUUUUACCAUCACAAGUGAUGAUACAAUCUGGCUUGGCCAUUGCGCCCAUUUUUCGCAAAGCUAUUCCCACUCCUAGCUCUUUCAUGUAUUCAUCAAAGCCUUUGCUGUCCAUCAGGCGCAACAGAGGAUUGAGCAUCA
B11: chr4:6320793:6320794:+_ENSMUSG00000028249_ENSMUST00000103008|mus_mus|FALSE|FALSE (ssRNA)
RNA: GGGAGUUCUACAGUCCGACGAUCAGUAGGCAUGAUUGUGAUGGUAACCACAGUCCCAGCUGUUGACAGUAUAUCUGCAAUCUGAGCAUCCUUCAAGCCAAUGACGUUCUGUCCGUUGAUCUCACAGAUGUGGUGAUCAGUGAGCAACAGAGGAUUGAGCAUCA
B12: chr2:202488911:202488912:-_ENSG00000155755_ENST00000286196|hu_hu|FALSE|FALSE (ssRNA)
RNA: GGGAGUUCUACAGUCCGACGAUCUUUUAACAUUUUUCAUAAUAUUGAGAGAUGUUUCAGUAUUAUAUAAUCAAAAAAUCUAUUACAAAUACACAUGUAUACAUCUUAUAAAAAUACAUUUAAAAACAAAAAUGGGACAAAUACCAACAGAGGAUUGAGCAUCA
B13: chr2:174291214:174291215:-_ENSMUSG00000016257_ENSMUST00000016401|mus_hu|FALSE|FALSE (ssRNA)
RNA: GGGAGUUCUACAGUCCGACGAUCUUGAUCAAGUCACAUAGCCUUACACCAACUUAUCAAAAAAAAAAAAAAAAAAACUACCCAAAAUAUAGUUGUAUUUUUAAAAUAACAAAUAAAUAUAUAGUCAGUUUGGAGAGACCUGGACAACAGAGGAUUGAGCAUCA
B14: chr2:174291214:174291215:-_ENSMUSG00000016257_ENSMUST00000016401|mus_hu|motif|central (ssRNA)
RNA: B13 RNA with U78G, A79G
B15: chr3:142455598:142455599:-_ENSMUSG00000004591_ENSMUST00000043812|mus_mus|FALSE|FALSE (ssRNA)
RNA: GGGAGUUCUACAGUCCGACGAUCGUAGAGCAUUUGAUCAAAUUAUUUGUGAGACUUUUGAGGUACAGCUUUAGUGUUAUAAUAACUUUUUAUAAAAUAUAGACUGUUUUAUCAAAAAUAUUUAUACAUUCUGUUACAAUAUAUCAACAGAGGAUUGAGCAUCA
B16: chr22:42024162:42024163:+_ENSG00000196419_ENST00000405878|hu_hu|FALSE|FALSE (ssRNA)
RNA: GGGAGUUCUACAGUCCGACGAUCCUCAUCUUCACUCUGAGAUUCAAACAUAGCCUUGGAGGCAUCAACCAAAAAAAUCAAACUAUCUCUUCCUGAAUAUUUAUAGUCUCCACUUGCUUCAAGGUUCUCUUCUUGUUCUUCCUCCAACAGAGGAUUGAGCAUCA
B17: chr20:57609950:57609951:-_ENSG00000101166_ENST00000355937|hu_hu|FALSE|FALSE (ssRNA)
RNA: GGGAGUUCUACAGUCCGACGAUCUGUUUUGAUCAAGUCACAUAGCCUUACACCAACUUAUCAAAAAAAAAAAAAAAAAAACUACCCAAAAUAUAGUUGUAUUUUUAAAAUAACAAAUAAAUAUAUAGUCAGUUUGGAGAGACCCAACAGAGGAUUGAGCAUCA
B18: chr7:135612270:135612271:-_ENSG00000105887_ENST00000393085|hu_mus|hu_hu_hu_mus_False|8_18 (ssRNA)
RNA: GGGAGUUCUACAGUCCGACGAUCGUUUUUUUCUGAGAUGUUAAAUAGUACUUCAGUGGAAAACAAAACUUAACCUUUUAUUAAUGCGUGUUGUACCAAAAGCAGACAUUUUAGCUUGCUUCCUUUACUCAAAAUAUCAUUAAGCAACAGAGGAUUGAGCAUCA
B19: 60597838_60597958_3500_3pUTR_ENSMUSG00000049323_ENSMUST00000056907|mouse|control|control (ssRNA)
RNA: GGGAGUUCUACAGUCCGACGAUCUUUUUGGGAGCUACUUCCUUAAUGAACCAGGAGCAGCUGCUACUGUCCUUCUGGAGGGCCAUGUGCCACCUCUGCUCAGCCCACAUCACACACUGCCCAGGGCUAUGUUGCAACUAUAACCAACAGAGGAUUGAGCAUCA
B20: chr17:45757878:45757879:+_ENSG00000108424_ENST00000290158|hu_hu|FALSE|FALSE (ssRNA)
RNA: GGGAGUUCUACAGUCCGACGAUCUGGCCUAGCUUCUACUAAUUUCAGUACAUCCUUCCCAAAUGCUGUACAUAAGUCCCCUAUUAGUCCAGCAGCACAAGCUACUACUCCAUCUGUGUGAUCCUCAUCUCCAGCAAUGUGGUCCAACAGAGGAUUGAGCAUCA
B21: chr19:16452684:16452685:+_ENSMUSG00000024639_ENSMUST00000025541|perfect_dup|FALSE|FALSE (ssRNA)
RNA: GGGAGUUCUACAGUCCGACGAUCGUUUAAGAACAGAAUCACAGAGGAGUUCUGGAACCAGGGGUAGGUGAUAAUUGUUCUAAAGAGUGCUUUGCUCUCCUCCAUGCGGUUCUCAUUGUCUGACUCCACAAGAACUUGAUCAUACAACAGAGGAUUGAGCAUCA
B22: chr5:128448638:128448639:+_ENSG00000066583_ENST00000173527|hu_mus|hu_hu_hu_mus_False|98_98 (ssRNA)
RNA: GGGAGUUCUACAGUCCGACGAUCGGCACUCGCCUUAAUUAGAUUCUGAAUUUCCUUGAACUUCGGGUGGUCUUUGUCAGCCACCAGCUGUAGGAGGACAGCCUCACUAGUGGUCACGAUGAUCCCAGUGCGGGCAAGACGCUCCAACAGAGGAUUGAGCAUCA

Residue numbers refer to the chain shown, from its start. The full ranking holds about 24,000 sequences; the median of “enrichment r” is about 0.99, and the highest 2% start at about 3.7. For the sample, the highest values were picked, then their nearest neighbours and some sequences at random.

The target of this experiment is T1, UNK ZnF1-3 (human, UniProt Q9C0B0 31-174).
T1 sequence: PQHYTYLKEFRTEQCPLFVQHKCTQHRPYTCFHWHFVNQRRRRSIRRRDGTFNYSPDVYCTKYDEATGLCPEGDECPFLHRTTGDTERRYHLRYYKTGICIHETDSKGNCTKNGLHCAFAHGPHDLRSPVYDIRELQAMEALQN
Briefly: nsRBNS (natural sequence RNA bind-n-seq); RBNS binding buffer (assumed for nsRBNS): 25 mM Tris pH 7.5, 150 mM KCl, 3 mM MgCl2, 0.01% Triton X-100, 500 ug/ml BSA, 20 U/ml SUPERase-In, 4 C; UNK is unkempt and MSI1 is Musashi-1; names of the RNAs are library labels; protein concentration not given here; high values mean tight binding.
The molecule B1 displayed a binding signal of 1.21 enrichment R.
The figure for B2 is 0.947 enrichment R.
The molecule B3 yielded a binding signal of 1.1 enrichment R.
B4 came in with a binding signal of 1.32 enrichment R.
B5: the binding signal amounted to 1.51 enrichment R.
With B6, the binding signal is 0.653 enrichment R.
In turn, B7 displayed a binding signal of 1.63 enrichment R.
In turn, B8 displayed a binding signal of 0.805 enrichment R.
In the case of B9, the binding signal was found to be 0.475 enrichment R.
As for B10, the binding signal stood at 0.702 enrichment R.
The molecule B11 gave a binding signal of 0.725 enrichment R.
Turning to B12, the binding signal was 1.78 enrichment R.
In the case of B13, the binding signal is 7.95 enrichment R.
As for B14, the binding signal worked out at 8.06 enrichment R.
B15 returned a binding signal of 0.537 enrichment R.
For B16, the binding signal was determined as 1.1 enrichment R.
B17: the binding signal is 5.71 enrichment R.
With B18, the binding signal turned out to be 0.545 enrichment R.
B19 showed a binding signal of 0.845 enrichment R.
The same measure for B20: 1.02 enrichment R; for B21: 0.726 enrichment R.
On to B22, for which the binding signal amounted to 0.728 enrichment R.
